The record followed here is the supplement of paper PMC10849652.

The full data set covers some 7,900 targets. This sample favours those with a hit. About 0.6% of all pairs of compound and target were hits. Values without a mark were called inactive.

Holding throughout (experiment): log2 fold change, soluble protein after heating vs DMSO (PISA); higher = thermal stabilisation; K562 cells, 10 uM, 30 min; active = over 0.2 and 3.5 SD of the protein, either way, in both replicates (recomputed)
Compound in test [1]: COC1=CC=C(C=C1)CN2C=CC3=C2C=C(C=C3)C(=O)NO
The procedure, abridged:
(§1)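 For each measurement, 10 μM compound was applied for 30 min to K562 cells at 2×10^6 cells/mL. Aliquots were heated for 3 min across 48°C-58°C, pooled, and extracted in PBS with 0.5% NP-40 at 4°C; the supernatant after 21,000xg for 90 min was soluble protein. This was quantified by TMTpro 16plex LC-MS/MS with channel sums equalised, and thermal stability was reported relative to control samples from duplicates, on a log2 fold-change scale.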

Compound in test [2]: CO[C@H]1C[C@@H]2CC[C@@H](C)[C@@](O)(O2)C(=O)C(=O)N2CCCC[C@H]2C(=O)O[C@H]([C@H](C)C[C@@H]2CC[C@H](n3cnnn3)[C@H](OC)C2)CC(=O)[C@H](C)/C=C(\C)[C@@H](O)[C@@H](OC)C(=O)[C@H](C)C[C@H](C)/C=C/C=C/C=C/1C [zotarolimus]
Put shortly:
as §1

Compound in test [3]: COc1cc(C(=O)O)ccc1NC(=O)[C@@H]1N[C@@H](CC(C)(C)C)[C@](C#N)(c2ccc(Cl)cc2F)[C@H]1c1cccc(Cl)c1F [idasanutlin]
Put shortly:
as §1

Compound in test [4]: COc1cc(Nc2ncc3c(n2)-c2ccc(Cl)cc2C(c2c(F)cccc2OC)=NC3)ccc1C(=O)O [alisertib]
The procedure, abridged: as §1

Compound in test [5]: COc1cc2nc(-c3cc(F)ccc3O)nc(N[C@@H]3CNC[C@H]3C(C)(C)O)c2cc1OC
The procedure, abridged: as §1

Compound in test [6]: COc1cc2ncnc(Nc3ccc(F)c(Cl)c3)c2cc1OCCCN1CCOCC1 [gefitinib]
The procedure, abridged: as §1

Compound in test [7]: COc1cccc2cc(-c3nc([C@H]4CC[C@H](C(=O)O)CC4)n4ncnc(N)c34)[nH]c12
The procedure, abridged: as §1

Compound in test [8]: CS(=O)(=O)CCNCc1ccc(-c2ccc3ncnc(Nc4ccc(OCc5cccc(F)c5)c(Cl)c4)c3c2)o1 [lapatinib]
The procedure, abridged: as §1

Compound in test [9]: CON(C)C(=O)N1N=C(c2cc(F)ccc2F)S[C@@]1(CCCN)c1ccccc1 [filanesib]
Put shortly:
as §1

Compound in test [10]: CS(=O)(=O)N1CCN(Cc2cc3nc(-c4cccc5[nH]ncc45)nc(N4CCOCC4)c3s2)CC1 [pictilisib]
The procedure, abridged: as §1

Chain of UniProt Q8N4S0 (Q8N4S0 whole entry, looked up): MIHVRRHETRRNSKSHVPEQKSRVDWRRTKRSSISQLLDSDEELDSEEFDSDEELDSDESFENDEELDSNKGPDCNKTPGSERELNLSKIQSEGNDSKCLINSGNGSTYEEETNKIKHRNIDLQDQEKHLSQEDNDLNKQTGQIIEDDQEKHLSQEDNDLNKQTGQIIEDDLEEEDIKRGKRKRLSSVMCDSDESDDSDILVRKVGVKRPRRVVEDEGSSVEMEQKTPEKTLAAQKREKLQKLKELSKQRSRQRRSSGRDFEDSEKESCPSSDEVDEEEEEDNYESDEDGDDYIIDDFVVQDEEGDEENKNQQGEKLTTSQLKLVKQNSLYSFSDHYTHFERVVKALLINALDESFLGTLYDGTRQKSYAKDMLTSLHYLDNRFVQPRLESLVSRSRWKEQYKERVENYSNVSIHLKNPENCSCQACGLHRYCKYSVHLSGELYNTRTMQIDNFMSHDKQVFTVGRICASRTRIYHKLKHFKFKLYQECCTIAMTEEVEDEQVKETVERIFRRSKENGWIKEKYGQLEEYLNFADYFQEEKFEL
Chain of UniProt Q8WUD6 (Q8WUD6 whole entry, looked up): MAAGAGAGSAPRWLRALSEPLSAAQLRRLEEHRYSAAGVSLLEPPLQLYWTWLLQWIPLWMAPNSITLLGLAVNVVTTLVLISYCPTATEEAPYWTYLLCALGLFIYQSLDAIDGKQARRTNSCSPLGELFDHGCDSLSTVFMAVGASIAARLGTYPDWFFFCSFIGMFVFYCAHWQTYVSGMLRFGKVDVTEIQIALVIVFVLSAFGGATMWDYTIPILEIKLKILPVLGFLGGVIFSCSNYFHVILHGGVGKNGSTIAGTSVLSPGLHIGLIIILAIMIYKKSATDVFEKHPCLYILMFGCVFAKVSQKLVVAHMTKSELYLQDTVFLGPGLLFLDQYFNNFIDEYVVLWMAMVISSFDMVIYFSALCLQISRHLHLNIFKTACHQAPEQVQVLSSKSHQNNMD
Chain of UniProt Q5BKX5 (Q5BKX5 whole entry, looked up): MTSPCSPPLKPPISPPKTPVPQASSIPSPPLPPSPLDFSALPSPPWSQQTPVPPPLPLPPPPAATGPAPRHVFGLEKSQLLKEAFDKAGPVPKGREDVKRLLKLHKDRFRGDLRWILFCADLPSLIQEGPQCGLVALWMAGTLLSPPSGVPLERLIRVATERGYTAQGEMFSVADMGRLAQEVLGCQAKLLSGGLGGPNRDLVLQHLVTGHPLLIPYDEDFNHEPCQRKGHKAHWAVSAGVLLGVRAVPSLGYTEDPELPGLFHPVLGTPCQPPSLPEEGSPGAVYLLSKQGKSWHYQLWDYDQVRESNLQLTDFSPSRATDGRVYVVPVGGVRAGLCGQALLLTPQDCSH
Chain of UniProt P55211 (P55211 whole entry, looked up): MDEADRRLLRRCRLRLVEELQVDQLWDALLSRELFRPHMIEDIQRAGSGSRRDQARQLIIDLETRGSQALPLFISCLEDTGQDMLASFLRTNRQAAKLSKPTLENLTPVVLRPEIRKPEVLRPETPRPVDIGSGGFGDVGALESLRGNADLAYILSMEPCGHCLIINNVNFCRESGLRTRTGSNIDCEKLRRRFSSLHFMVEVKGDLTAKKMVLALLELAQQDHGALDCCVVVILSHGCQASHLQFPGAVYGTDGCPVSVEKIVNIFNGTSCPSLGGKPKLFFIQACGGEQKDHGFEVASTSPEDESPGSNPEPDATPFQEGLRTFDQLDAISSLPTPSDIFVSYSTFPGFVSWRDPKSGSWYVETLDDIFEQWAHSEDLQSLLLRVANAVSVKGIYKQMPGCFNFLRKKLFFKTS
Chain of UniProt P33552 (P33552 whole entry, looked up): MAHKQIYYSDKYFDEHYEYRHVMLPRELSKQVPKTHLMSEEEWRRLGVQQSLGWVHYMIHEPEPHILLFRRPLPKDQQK
Chain of UniProt Q13901 (Q13901 whole entry, looked up): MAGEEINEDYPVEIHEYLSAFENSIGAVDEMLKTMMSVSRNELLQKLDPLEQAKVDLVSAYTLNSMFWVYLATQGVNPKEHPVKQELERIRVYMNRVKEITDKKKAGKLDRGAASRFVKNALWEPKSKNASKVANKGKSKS
Chain of UniProt Q02224 (Q02224 whole entry, looked up): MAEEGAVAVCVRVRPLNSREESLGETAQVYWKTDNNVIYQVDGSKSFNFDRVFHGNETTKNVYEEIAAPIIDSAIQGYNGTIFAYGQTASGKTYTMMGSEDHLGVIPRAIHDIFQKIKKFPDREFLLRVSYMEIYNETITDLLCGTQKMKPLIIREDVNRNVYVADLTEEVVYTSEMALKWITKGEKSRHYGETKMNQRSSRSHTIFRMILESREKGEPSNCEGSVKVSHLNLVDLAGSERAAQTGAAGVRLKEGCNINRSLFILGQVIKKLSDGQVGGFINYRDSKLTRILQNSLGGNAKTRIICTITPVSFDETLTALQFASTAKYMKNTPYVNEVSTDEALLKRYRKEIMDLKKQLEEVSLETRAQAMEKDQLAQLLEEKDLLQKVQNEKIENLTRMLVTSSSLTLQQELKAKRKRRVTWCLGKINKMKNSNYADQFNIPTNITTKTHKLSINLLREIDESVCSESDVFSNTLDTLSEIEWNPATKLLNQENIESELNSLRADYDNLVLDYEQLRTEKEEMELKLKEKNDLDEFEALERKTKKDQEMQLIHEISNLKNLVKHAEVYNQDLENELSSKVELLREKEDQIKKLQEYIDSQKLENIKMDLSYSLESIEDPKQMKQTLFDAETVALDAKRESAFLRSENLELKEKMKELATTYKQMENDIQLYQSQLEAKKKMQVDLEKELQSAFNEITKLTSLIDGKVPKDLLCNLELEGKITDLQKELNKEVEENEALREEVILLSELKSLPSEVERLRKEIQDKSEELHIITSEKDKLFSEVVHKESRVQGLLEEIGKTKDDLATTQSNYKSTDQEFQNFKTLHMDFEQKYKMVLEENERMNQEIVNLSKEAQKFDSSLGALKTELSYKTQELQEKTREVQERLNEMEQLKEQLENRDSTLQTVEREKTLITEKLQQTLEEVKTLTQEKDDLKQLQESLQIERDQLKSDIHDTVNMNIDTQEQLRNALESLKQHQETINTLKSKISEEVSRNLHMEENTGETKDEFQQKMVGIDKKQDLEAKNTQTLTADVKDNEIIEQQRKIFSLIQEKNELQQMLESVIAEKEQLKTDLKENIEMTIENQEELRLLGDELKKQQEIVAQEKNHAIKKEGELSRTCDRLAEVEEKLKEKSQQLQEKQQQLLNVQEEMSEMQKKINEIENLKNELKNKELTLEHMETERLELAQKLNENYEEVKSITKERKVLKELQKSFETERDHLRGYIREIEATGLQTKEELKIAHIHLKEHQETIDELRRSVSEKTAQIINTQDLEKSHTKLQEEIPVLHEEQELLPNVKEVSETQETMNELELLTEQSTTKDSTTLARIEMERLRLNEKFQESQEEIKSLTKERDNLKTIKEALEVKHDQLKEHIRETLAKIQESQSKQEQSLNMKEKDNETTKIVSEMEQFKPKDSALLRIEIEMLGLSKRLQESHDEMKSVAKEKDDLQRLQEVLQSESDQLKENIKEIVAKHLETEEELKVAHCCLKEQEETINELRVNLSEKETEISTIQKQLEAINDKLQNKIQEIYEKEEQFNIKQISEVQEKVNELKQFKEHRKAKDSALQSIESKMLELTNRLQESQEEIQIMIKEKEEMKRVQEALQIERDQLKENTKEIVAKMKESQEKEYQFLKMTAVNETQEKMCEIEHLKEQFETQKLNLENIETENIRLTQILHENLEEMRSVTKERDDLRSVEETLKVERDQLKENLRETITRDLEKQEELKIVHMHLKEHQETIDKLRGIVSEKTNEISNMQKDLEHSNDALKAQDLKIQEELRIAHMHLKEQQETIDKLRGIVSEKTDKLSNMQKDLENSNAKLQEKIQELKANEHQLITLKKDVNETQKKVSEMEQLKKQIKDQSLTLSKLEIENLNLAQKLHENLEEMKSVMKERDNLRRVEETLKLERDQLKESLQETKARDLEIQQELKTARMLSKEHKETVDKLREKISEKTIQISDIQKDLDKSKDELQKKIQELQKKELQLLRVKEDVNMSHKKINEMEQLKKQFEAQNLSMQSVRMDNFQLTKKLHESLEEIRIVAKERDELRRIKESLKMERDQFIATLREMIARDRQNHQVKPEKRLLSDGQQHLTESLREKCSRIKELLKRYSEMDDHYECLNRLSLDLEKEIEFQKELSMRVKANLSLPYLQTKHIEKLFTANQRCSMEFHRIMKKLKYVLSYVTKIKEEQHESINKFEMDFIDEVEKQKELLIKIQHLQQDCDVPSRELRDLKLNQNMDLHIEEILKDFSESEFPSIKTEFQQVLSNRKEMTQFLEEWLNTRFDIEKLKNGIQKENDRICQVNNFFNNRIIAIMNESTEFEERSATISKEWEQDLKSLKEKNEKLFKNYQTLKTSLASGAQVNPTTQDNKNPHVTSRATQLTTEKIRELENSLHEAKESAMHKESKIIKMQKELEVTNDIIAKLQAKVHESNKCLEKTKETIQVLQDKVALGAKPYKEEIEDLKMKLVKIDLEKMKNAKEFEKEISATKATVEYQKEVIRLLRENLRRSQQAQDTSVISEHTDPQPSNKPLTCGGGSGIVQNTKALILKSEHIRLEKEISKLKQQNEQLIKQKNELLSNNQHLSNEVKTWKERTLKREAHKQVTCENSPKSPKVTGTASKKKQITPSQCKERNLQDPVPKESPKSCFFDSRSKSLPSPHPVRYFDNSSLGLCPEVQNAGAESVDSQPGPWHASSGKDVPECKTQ
Chain of UniProt Q9UBY8 (Q9UBY8 whole entry, looked up): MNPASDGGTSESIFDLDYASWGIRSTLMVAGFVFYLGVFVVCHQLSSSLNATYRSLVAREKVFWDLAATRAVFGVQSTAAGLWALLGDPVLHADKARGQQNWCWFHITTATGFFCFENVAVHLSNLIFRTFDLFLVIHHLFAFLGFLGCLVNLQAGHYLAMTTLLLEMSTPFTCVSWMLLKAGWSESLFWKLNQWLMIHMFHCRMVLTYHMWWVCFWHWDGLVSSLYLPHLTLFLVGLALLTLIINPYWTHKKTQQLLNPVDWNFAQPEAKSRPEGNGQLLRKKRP

Turning to CCDC82 (UniProt Q8N4S0), the log2 fold change in [1] was -0.356; in test [2], 0.013; in [3], 0; in test [4], 0.034; in test [5], -0.013; in test [6] it was 0.052. Further, the log2 fold change in test [7] is -0.102; in test [8] it was 0.043.
Consider C15orf41 (UniProt Q9Y2V0), for which the log2 fold change is -0.057 in [1]; -0.021 in test [9]; -0.096 in [2]; -0.023 in [3]; 0.011 in [5]; -0.018 in [8]. In [10], the log2 fold change is 0.047.
Regarding C1D (UniProt Q13901), the log2 fold change in [1] is -0.171; in [9] it was -0.041; in [3], 0.12; in test [4] it was -0.138; in test [5], -0.101; in test [6], 0.043. For the same target, the log2 fold change in test [7] was -0.027; in [8], 0.006; in [10] it was 0.012.
For the target CNTN4 (UniProt Q8IWV2), the log2 fold change in test [1] was 0.1; in test [9], 0; in test [2] it was 0.017; in [3], -0.148; in [4] it was -0.399; in test [5] it was 0.341. For the same target, the log2 fold change in test [6] was -0.039; in [7], -0.169; in test [8] it was -0.047; in test [10], 0.222.
CAB39L (UniProt Q9H9S4): the log2 fold change in test [1] is -0.063; in [9], -0.07; in test [3], -0.052; in test [5], 0.07; in test [8] it was 0.057; in test [10], 0.029.
On to CASP9 (UniProt P55211), for which the log2 fold change in test [1] is 0.095; in test [9], 0.169; in test [2], -0.043; in test [3], -0.008; in test [5], 0.02; in test [6], 0.146. The log2 fold change in test [8] is -0.034; in test [10], -0.019.
For C19orf54 (UniProt Q5BKX5), the log2 fold change in test [1] is -0.025; in test [9] it was -0.278; in [2], 0.024; in test [3], -0.094; in test [5], 0.123; in [8] it was -0.125. Moreover, the log2 fold change in test [10] was 0.053.
As for CRLS1 (UniProt Q9UJA2), the log2 fold change is 0.044 in [1]; -0.125 in [9]; 0.005 in test [2]; -0.071 in [4]; -0.229 in [5]; 0.021 in [6]. The log2 fold change in test [7] is 0.075; in [8], 0.046; in test [10], -0.029.
COPS3 isoform 2 (UniProt Q9UNS2): the log2 fold change is -0.144 in test [1]; 0.157 in test [9]; 0.138 in test [3]; -0.008 in [4]; 0.321 in test [5]; 0.005 in [6]. The log2 fold change in [7] is 0.083; in [8] it was -0.211; in test [10], 0.128.
In the case of CLASP2 (UniProt O75122), the log2 fold change is 0.015 in test [1]; 0.235 in test [2]; 0.101 in test [3]; -0.025 in test [4]; 0.125 in test [5]; 0.071 in [6]. Besides, the figures for the log2 fold change in [7] and in test [8] were 0.072 and 0.032, respectively.
CENPE (UniProt Q02224): the log2 fold change was -0.355 in [1]; 0.445 in [9]; 0.288 in test [2]; -0.407 in [3]; -0.068 in test [5]; 0.024 in test [8]. Besides, the log2 fold change in test [10] is 0.048.
Regarding CLN3 (UniProt Q13286), the log2 fold change in [1] is 0.008; in test [2] it was -0.1; in [4], 0; in test [5] it was 0.08; in test [6], -0.028; in test [7], 0.139. Further, in test [8], the log2 fold change is -0.059.
Consider CPNE5 (UniProt Q9HCH3), for which the log2 fold change in test [2] is -0.102.
On to COMMD3-BMI1 (UniProt R4GMX3), for which the log2 fold change in [9] was -0.08; in [2], -0.12; in test [3], 0.093; in test [5] it was 0.519 (active); in test [6], -0.029; in test [8] it was -0.445. In addition, the log2 fold change in [10] is 0.135.
Turning to CLN8 (UniProt Q9UBY8), the log2 fold change was 0.068 in test [9]; 0.13 in test [2]; -0.145 in [3]; 0.04 in test [4]; -0.019 in test [5]; 0.075 in test [6]. In addition, the results for the log2 fold change in test [7] and in test [8] were -0.015 and 0.012, respectively.
On to CAD (UniProt H7BZB3), for which the log2 fold change in [3] is -0.006.
Take CKS2 (UniProt P33552): the log2 fold change in [3] was 0.193; in test [4], -0.029; in test [5], 0.184; in [6] it was 0.093; in [7], 0.14; in [8], -0.036. In addition, in [10], the log2 fold change was -0.666.
CD84 (UniProt Q9UIB8): the log2 fold change in test [9] was -0.009; in [2], -0.194; in test [3], -0.082.
For CEMIP2 (UniProt Q9UHN6), the log2 fold change in test [1] was -0.018; in test [2], 0.008; in test [3], 0.021; in test [4] it was 0.202; in test [5], 0.121; in test [6], 0.072. The figures for the log2 fold change in test [7], in test [8] and in test [10] were 0.135, 0.026 and 0.097, respectively.
Regarding CSNK1A1 isoform 3 (UniProt P48729), the log2 fold change was -0.006 in [5], 0.091 in test [7] and 0.129 in test [8].
Consider CASP7 isoform 3 (UniProt P55210), for which the log2 fold change is 0.282 in test [6] and 0.234 in test [10].
CHPT1 (UniProt Q8WUD6): the log2 fold change in [9] is -0.345; in [2], -0.017; in test [3], -0.018; in test [4], -0.136; in test [5], -0.009; in test [6], 0.013. The log2 fold change in test [7] was -0.015; in test [8], 0.159; in test [10], -0.096.
